This is an account of results in PubChem BioAssay (Tox21).

Where “and” joins values, the source holds several entries; their conditions need not be identical. Equal values may be shown once. Results filed as inconclusive are left out. The source holds several records for some structures; these can differ, active in one and inactive in another. Calls of active or inactive are those of the source. The call rests on the fitted dose curve; in most records, active means well fitted curve in the direction sought with a large enough effect in the repeat runs; inconclusive means weak or mixed curves; inactive means no such curve, though single readings can be large; an effect the other way counts as inactive or inconclusive.

A short description of assay [1]: qHTS RealTime-Glo MT Cell Viability Assay in HepG2 cells - 40 hour (AID 1224870). Further: nearly all actives have a fitted effect of over 50% in size. In short, it runs like this: (§1)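 Real-time viability: cells seeded at 600 per well together with NanoLuc and cell-permeant prosubstrate, compounds added after 5 h incubation. Luminescence tracked at 0, 8, 16, 24, 32 and 40 h of exposure.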
Assay [2] can be described thus: A CellTox Green Cytotoxicity Assay to monitor cytotoxicity in HEK293 cells - 40 hour (AID 1224871). Further: nearly all actives have a fitted effect of over 45% in size. Further: potency means the concentration at half of the fitted maximal effect. In short, it runs like this:
(§2)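 Tox21 screen in HEK293: membrane-impermeant cyanine dye fluoresces on binding dead-cell DNA; compound pinned 5 h post-seeding, plates held at 37 C, signal read repeatedly through 40 h.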

A short description of assay [3]: qHTS RealTime-Glo MT Cell Viability Assay in HEK293 cells - 16 hour (AID 1224872). Further: nearly all actives have a fitted effect of over 50% in size. Further: potency means the concentration at half of the fitted maximal effect. An outline of the steps:
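HEK293 cells seeded with NanoLuc/prosubstrate reagent, rested 5 h at 37 C, then dosed and kept at 37 C up to 40 h. Nonlytic real-time luminescence from viable cells read at 0, 8, 16, 24, 32 and 40 h.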

Assay [4] in a line: qHTS RealTime-Glo MT Cell Viability Assay in HepG2 cells - 8 hour (AID 1224873). Further: nearly all actives have a fitted effect of over 55% in size. In short, it runs like this:
as §1

A short description of assay [5]: qHTS RealTime-Glo MT Cell Viability Assay in HEK293 cells - 40 hour (AID 1224874). Further: nearly all actives have a fitted effect of over 50% in size. Further: potency means the concentration at half of the fitted maximal effect. The conditions noted are these: RealTime-Glo luminescence; max response: stronger effect = lower value. An outline of the steps:
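HEK293 + NanoLuc + prosubstrate, 600 cells/well; 5 h, 37 C/5% CO2; compound 23 nL in DMSO by pintool; 37 C; luminescence read at 0, 8, 16, 24, 32 and 40 h time points.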

Assay [6] in a line: A CellTox Green Cytotoxicity Assay to monitor cytotoxicity in HEK293 cells - 24 hour (AID 1224875). Further: series mostly up to about 77 µM; nearly all actives have a fitted effect of over 45% in size. In short, it runs like this:
as §2

A short description of assay [7]: A CellTox Green Cytotoxicity Assay to monitor cytotoxicity in HepG2 cells - 16 hour (AID 1224876). Further: nearly all actives have a fitted effect of over 45% in size. Further: potency means the concentration at half of the fitted maximal effect. In short, it runs like this:
(§3)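 Measurements at 0, 8, 16, 24, 32 and 40 h of treatment captured CellTox Green fluorescence in HepG2 cells that had been co-plated with reagent and preincubated 5 h at 37 C/5% CO2.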

A short description of assay [8]: qHTS RealTime-Glo MT Cell Viability Assay in HepG2 cells - 32 hour (AID 1224877). Further: nearly all actives have a fitted effect of over 55% in size. In short, it runs like this:
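HepG2 cells (600/well) were dispensed with RealTime-Glo reagents, incubated 5 h at 37 °C, then treated with compounds in DMSO for up to 40 h. Nonlytic NanoLuc luminescence reflecting viable cells was read at each stated time point.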

Assay [9] is described as follows: A CellTox Green Cytotoxicity Assay to monitor cytotoxicity in HepG2 cells - 24 hour (AID 1224878). Further: nearly all actives have a fitted effect of over 45% in size. Further: potency means the concentration at half of the fitted maximal effect. In short, it runs like this: as §3
A short description of assay [10]: A CellTox Green Cytotoxicity Assay to monitor cytotoxicity in HepG2 cells - 40 hour (AID 1224879). Further: nearly all actives have a fitted effect of over 40% in size. Further: potency means the concentration at half of the fitted maximal effect. An outline of the steps: as §3
On the % scale 0 is the no-effect control and ±100 the full control effect.

With `COC(=O)CCC(=O)OC`, the Potency entry in assay [1], in assay [2], in assay [3], in assay [4], in assay [6] and in [7] was “inactive” throughout. The Potency result in assay [8], in assay [9] and in assay [10] was “inactive” throughout. The max response in assay [5] is -3.79% (inactive) and 17.6% (inactive).

Turning to `COc1ccc(C(=O)CC(=O)c2ccc(C(C)(C)C)cc2)cc1`, the Potency entry in [1], in assay [2], in assay [4], in [6] and in assay [8] was “inactive” in each case. The Potency in assay [3] is 29.6 µM (active) and inactive; in assay [5], 29.6 µM (active); in assay [7], “inactive and 67.4 nM (active)”; in assay [9] it was “inactive and 75.6 nM (active)”; in assay [10] it was “inactive and 67.4 nM (active)”. Moreover, the max response in assay [5] was -14% (inactive).

As to `CCCCNS(=O)(=O)c1ccccc1`, the Potency result in assay [1], in [2], in [4], in assay [6], in assay [7] and in assay [8] was “inactive” each time. Further, the Potency result in assay [9] and in [10] was “inactive” throughout. Moreover, the Potency result in [3] is “inactive and 7.76 µM (active)”; in assay [5], 4.36 µM (active). Further, the max response in assay [5] was -5.06% (inactive).

Consider `O=C(OCc1ccccc1)c1ccccc1O`, for which the Potency result in [1], in assay [2], in assay [3], in assay [4], in [6] and in assay [7] was “inactive” throughout. Also, the Potency entry in [8], in [9] and in [10] was “inactive” throughout. For the same compound, the max response in [5] was -14.6% (inactive) and -4.96% (inactive).

Take `c1cc(-c2ccncc2)ccn1`: the Potency result in assay [1], in assay [2], in assay [3], in assay [4], in [6] and in assay [7] was “inactive” each time. Further, the Potency entry in [8], in assay [9] and in assay [10] was “inactive” throughout. Further, the max response in [5] is -8.48% (inactive) and 4.82% (inactive).

On to `NC=O`, for which the Potency entry in assay [1], in assay [2], in [3], in assay [4], in [6] and in [7] was “inactive” in each case. For the same compound, the Potency result in [8], in [9] and in assay [10] was “inactive” in each case. In addition, the max response in assay [5] is -1.02% (inactive) and -20.4% (inactive).

Regarding `CN(C)c1nc(N(C)C)nc(N(C)C)n1`, the Potency result in assay [1], in assay [2], in assay [3], in [4], in assay [6] and in assay [7] was “inactive” in each case. The Potency entry in assay [8], in assay [9] and in [10] was “inactive” in each case. In addition, in assay [5], the max response is -18.5% (inactive) and -1.64% (inactive).

As to `Nc1ncnc2nc[nH]c12`, the Potency entry in assay [1], in assay [2], in assay [3], in assay [4], in [6] and in assay [7] was “inactive” each time. For the same compound, the Potency result in [8], in assay [9] and in assay [10] was “inactive” in each case. In assay [5], the max response is 0.881% (inactive) and 2.65% (inactive).

For the compound `O=CCCCC=O`, the Potency entry in assay [1], in assay [2], in [3], in assay [4], in assay [6] and in assay [7] was “inactive” throughout. Moreover, the Potency entry in assay [8] was “inactive”. In assay [5], the Potency was 42.1 µM (active). The max response in assay [5] is 3.08% (inactive).

For the compound `c1ccncc1`, the Potency entry in assay [1], in [2], in assay [3], in [4], in assay [6] and in assay [7] was “inactive” in each case. Moreover, the Potency result in assay [8], in assay [9] and in assay [10] was “inactive” throughout. Besides, the max response in assay [5] was 5.95% (inactive) and 4.64% (inactive).

For the compound `CCCCOCCOCCO`, the Potency result in [1], in [2], in assay [3], in assay [4], in assay [6] and in [7] was “inactive” each time. The Potency result in assay [8], in [9] and in [10] was “inactive” throughout. Further, the max response in [5] was 0.043% (inactive) and 0.397% (inactive).

As for `CCCCC/C=C/C=C/C=O`, the Potency entry in assay [1], in assay [3], in assay [4], in [6], in assay [7] and in assay [8] was “inactive” throughout. Moreover, in [9], the Potency result was “inactive”. For the same compound, the Potency in assay [2] was 54.5 µM (active); in [10], 54.9 µM (active). Further, the max response in [5] was -25% (inactive).

For the compound `Nc1ccc(Nc2ccccc2)cc1`, the Potency result in assay [1], in assay [2], in [4], in assay [6], in [7] and in assay [8] was “inactive” in each case. Besides, the Potency entry in [9] and in assay [10] was “inactive” throughout. The results for the Potency in [3] and in assay [5] were 43.2 µM (active) and 48.5 µM (active), respectively.

In the case of `COC(=O)c1ccccc1`, the Potency result in [1], in assay [2], in assay [3], in [4], in [6] and in assay [7] was “inactive” in each case. In addition, the Potency result in assay [8], in [9] and in assay [10] was “inactive” each time. The Potency in [5] is 12.3 µM (active). In addition, the max response in [5] is 7.68% (inactive).

In the case of `OC(CCl)CCl`, the Potency result in assay [1], in assay [2], in assay [3], in assay [4], in assay [6] and in [7] was “inactive” in each case. Further, the Potency entry in assay [8], in [9] and in [10] was “inactive” throughout. For the same compound, in assay [5], the max response is 2.58% (inactive) and 9.25% (inactive).

With `Nc1ncn([C@@H]2O[C@H](CO)[C@@H](O)[C@H]2O)c(=O)n1`, the Potency result in assay [1], in [2], in [3], in [4], in assay [6] and in assay [7] was “inactive” in each case. The Potency result in [8], in [9] and in assay [10] was “inactive” throughout. Also, the max response in [5] was -27.7% (inactive) and 4.66% (inactive).

Turning to `C=C(C)C1CC=C(C)CC1` (configuration not stated), the Potency result in assay [1], in [2], in [3], in [4], in [6] and in [7] was “inactive” throughout. For the same compound, the Potency entry in assay [8], in assay [9] and in [10] was “inactive” each time. The max response in assay [5] is 1.72% (inactive) and 5.41% (inactive).

For `C=CC(C)(CCC=C(C)C)OC(C)=O` (configuration not stated), the Potency entry in [1], in [2], in [3], in [4], in assay [6] and in [7] was “inactive” throughout. Also, the Potency result in assay [8], in assay [9] and in [10] was “inactive” each time. Moreover, the max response in [5] was 4.78% (inactive) and 0.789% (inactive).
